Data taken from PubChem BioAssay (Tox21).
Values joined by “and” are separate entries in the source; they are usually repeats but may differ in a detail not shown here. Equal entries are not always repeated. Results filed as inconclusive are left out. Where a call stands in place of a potency, no number is given. Active and inactive are the calls of the source. Calls come from the whole dose curve.

Experiments:
[1] = target: Acetylcholinesterase (Homo sapiens) (UniProt P22303); assay: Acetylcholinesterase (AChE) small molecule antagonists: colormetric cell-based qHTS assay (AID 1347395); note: nearly all actives have a fitted effect of over 30% in size; note: potency is the fitted concentration of half-maximal effect
In short: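 Colorimetric readout: DTNB quantifies thiocholine from acetylthiocholine hydrolysed by endogenous AChE of SH-SY5Y cells (2,000/well, plated overnight). Compound pretreatment 30 min, substrate incubation 90 min, both 37 C.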

[2] = target: Acetylcholinesterase (Homo sapiens) (UniProt P22303); assay: Acetylcholinesterase (AChE) small molecule antagonists: enzyme-based qHTS assay (AID 1347397); details: Potency: AChE enzyme activity inhibition; outcome: AChE enzyme activity inhibition; note: nearly all actives have a fitted effect of over 55% in size; note: potency is the fitted concentration of half-maximal effect
In short: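 Absorbance-based detection of thiocholine with DTNB served as the read-out. Recombinant human AChE was exposed to compound for 30 min at RT before a 10 min RT incubation with acetylthiocholine.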

[3] = target: Acetylcholinesterase (Homo sapiens) (UniProt P22303); assay: Acetylcholinesterase (AChE) small molecule antagonists: fluorescence cell-based qHTS assay (AID 1347398); details: Potency: AChE activity; outcome: AChE activity; note: nearly all actives have a fitted effect of over 50% in size; note: potency is the fitted concentration of half-maximal effect
In short: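 Fluorimetric cell-based assay: intact SH-SY5Y cells, 30 min compound preincubation at 37 C, acetylthiocholine substrate with thiol probe Thiolite Green, 40 min RT development, fluorescence 490/520 nm.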

[4] = target: Acetylcholinesterase (Homo sapiens) (UniProt P22303); assay: Acetylcholinesterase (AChE) small molecule antagonists: enzyme-based qHTS assay with human liver microsomes (AID 1347399); details: Potency: qHTS inhibition; outcome: qHTS inhibition; note: nearly all actives have a fitted effect of over 60% in size
In short: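 Recombinant human AChE (50 mU/mL in the enzyme mix) and human liver microsomes (0.25 mg/mL final) were preincubated with compound and NADPH (0.25 mg/mL final) for 30 min at 37 C. Acetylthiocholine/DTNB was then added; thiocholine was read colorimetrically after 10 min at room temperature.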

Sequence of Acetylcholinesterase (Homo sapiens) (P22303 whole entry, looked up): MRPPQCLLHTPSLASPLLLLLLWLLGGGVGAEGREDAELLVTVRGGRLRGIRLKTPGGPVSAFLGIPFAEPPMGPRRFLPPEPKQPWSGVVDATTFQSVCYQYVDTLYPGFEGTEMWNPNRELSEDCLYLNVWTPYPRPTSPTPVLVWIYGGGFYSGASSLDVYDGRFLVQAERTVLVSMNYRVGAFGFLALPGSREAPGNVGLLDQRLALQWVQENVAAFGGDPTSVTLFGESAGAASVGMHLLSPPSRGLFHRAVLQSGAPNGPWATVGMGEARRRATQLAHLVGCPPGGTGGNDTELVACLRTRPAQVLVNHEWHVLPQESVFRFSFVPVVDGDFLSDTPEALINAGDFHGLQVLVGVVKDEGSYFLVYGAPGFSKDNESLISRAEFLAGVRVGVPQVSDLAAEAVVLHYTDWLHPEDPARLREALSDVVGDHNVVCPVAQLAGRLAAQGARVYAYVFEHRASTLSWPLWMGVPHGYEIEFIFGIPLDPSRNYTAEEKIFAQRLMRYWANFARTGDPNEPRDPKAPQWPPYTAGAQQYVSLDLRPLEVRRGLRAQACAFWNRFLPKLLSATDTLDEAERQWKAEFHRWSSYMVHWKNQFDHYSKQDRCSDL

SMILES	Potency [1]	Potency [2]	Potency [3]	Potency [4]	outcome [1]	outcome [2]	outcome [3]	outcome [4]
Cc1coc2ccccc2c1=O	inactive	inactive	inactive	inactive	–	–	–	–
O=C(O)c1ccc[n+]([O-])c1	inactive	inactive	inactive	inactive	–	–	–	–
CC(C)C[C@H](NC(=O)[C@H](Cc1ccccc1)NC(=O)c1cnccn1)B(O)O	inactive	inactive	inactive	inactive	–	–	–	–
CCC(C)COC(C)=O (stereo not given)	inactive	inactive	inactive	inactive	–	–	–	–
Cc1ccc(Nc2c(F)cccc2Cl)c(CC(=O)O)c1	inactive	inactive	inactive	inactive	–	–	–	–
CCCCCCC(=O)c1ccccc1	inactive	inactive	inactive	inactive	–	–	–	–
CC1(C)C(=O)N(Br)C(=O)N1Br	inactive	inactive	inactive	inactive	–	–	–	–
CC(C)(c1cc(Br)c(O)c(Br)c1)c1cc(Br)c(O)c(Br)c1	inactive	39.8 µM (active) and 70.8 µM (active) and 67.2 µM (active)	inactive	inactive	–	–	–	–
CCCCCCCCS(=O)C(C)Cc1ccc2c(c1)OCO2 (stereo not given)	inactive	inactive	inactive	inactive	–	–	–	–
O=C(c1ccccc1)c1ccc(O)c(O)c1O	inactive	inactive	inactive	inactive	–	–	–	–
O=C(CCCN1CCC(O)(c2ccc(Br)cc2)CC1)c1ccc(F)cc1	inactive	inactive	inactive	inactive	–	–	–	–
COC(=O)C1=C(C)NC(C)=C(C(=O)OCC(C)C)C1c1ccccc1[N+](=O)[O-] (stereo not given)	inactive	inactive	inactive	inactive	–	–	–	–
COc1cc(/C=C/c2ccccc2)oc(=O)c1	inactive	inactive	inactive	inactive	–	–	–	–
C=C(C)C(=O)OCCN(CC)CC	inactive	inactive	inactive	inactive	–	–	–	–
CCCCCCC(C)(C)S	inactive	inactive	inactive	inactive	–	–	–	–
OCC(O)CN1CCN(c2ccccc2)CC1 (stereo not given)	inactive	inactive	inactive	inactive	–	–	–	–
O=C(O)c1ccc2cc(O)ccc2c1	inactive	inactive	inactive	inactive	–	–	–	–
CC(=O)Nc1ccc(C(=O)CCl)cc1	inactive	inactive	inactive	inactive	–	–	–	–
CNS(=O)(=O)CCc1ccc2[nH]cc(C3CCN(C)CC3)c2c1	inactive	inactive	inactive	inactive	–	–	–	–
Nc1cc(S(=O)(=O)O)ccc1S(=O)(=O)O	inactive	inactive	inactive	inactive	–	–	–	–

SMILES	Potency [1]	Potency [2]	Potency [3]	Potency [4]	outcome [1]	outcome [2]	outcome [3]	outcome [4]
CNC[C@H](O)c1ccc(O)c(O)c1	–	–	–	–	inactive	inactive	inactive	inactive
CC(C)OC(=O)CCCCC(=O)OC(C)C	inactive	inactive	inactive	inactive	–	–	–	–
Nc1nc2c(ncn2COCCO)c(=O)[nH]1	inactive	inactive	inactive	inactive	–	–	–	–
C[N+](C)(C)CC[N+]1(C)Cc2c(Cl)c(Cl)c(Cl)c(Cl)c2C1	inactive	inactive	inactive	inactive	–	–	–	–
Oc1ccccc1C=NCc1ccccc1	inactive	inactive	inactive	inactive	–	–	–	–
CN1CCC[C@H]1c1cccnc1	inactive	inactive	inactive	inactive	–	–	–	–
CCCCC(CC)COC(=O)c1ccc(O)cc1 (stereo not given)	inactive	inactive	inactive	inactive	–	–	–	–
CC/C=C1/OC(=O)c2ccccc21	inactive	inactive	inactive	inactive	–	–	–	–
CCC(=O)OC/C=C/c1ccccc1	inactive	inactive	inactive	inactive	–	–	–	–
CC(CO)(CO)CO	inactive	inactive	inactive	inactive	–	–	–	–
CN1C(=O)CC[C@H]1c1cccnc1	inactive	inactive	inactive	inactive	–	–	–	–
CCCC(=O)O	inactive	inactive	inactive	inactive	–	–	–	–
Cc1cc2c(C(C)C)c(O)c(O)c(C=O)c2c(O)c1-c1c(C)cc2c(C(C)C)c(O)c(O)c(C=O)c2c1O	inactive	inactive	inactive	inactive	–	–	–	–
CCCCCCC(CCCCCCCCCCC(=O)OCC(COC(C)=O)OC(C)=O)OC(C)=O (stereo not given)	inactive	inactive	inactive	inactive	–	–	–	–
C=CCOC(=O)C(=C)C	inactive	inactive	inactive	inactive	–	–	–	–
O=C(OCC1CCC2OC2C1)C1CCC2OC2C1 (stereo not given)	inactive	inactive	inactive	inactive	–	–	–	–
NNc1nnc(NN)c2ccccc12	inactive	inactive	inactive	inactive	–	–	–	–
O=C(O)c1ccccc1C(c1ccc(O)cc1)c1ccc(O)cc1	inactive	inactive	inactive	inactive	–	–	–	–
CC[C@@H]([C@H](C)O)n1ncn(-c2ccc(N3CCN(c4ccc(OC[C@@H]5CO[C@@](Cn6cncn6)(c6ccc(F)cc6F)C5)cc4)CC3)cc2)c1=O	inactive	inactive	inactive	inactive	–	–	–	–
CC(C)(C)NCC(O)c1cc(O)cc(O)c1 (stereo not given)	inactive	inactive	inactive	inactive	–	–	–	–

SMILES	Potency [1]	Potency [2]	Potency [3]	Potency [4]	outcome [1]	outcome [2]	outcome [3]	outcome [4]
CCCCCCCCOc1ccccc1C(=O)Nc1ccc(C(=O)OCC[N+](C)(CC)CC)cc1	24.5 µM (active)	38.9 µM (active)	12.3 µM (active)	inactive	–	–	–	–
CN1CCN(c2c(F)cc3c(=O)c(C(=O)O)cn4c3c2SCC4)CC1	inactive	inactive	inactive	inactive	–	–	–	–
Cc1ccc(S(=O)(=O)O)c(C)c1	inactive	inactive	inactive	inactive	–	–	–	–
Cc1c(N(C)CS(=O)(=O)O)c(=O)n(-c2ccccc2)n1C	inactive	inactive	inactive	inactive	–	–	–	–
CC(C)(C)c1cc(/C=C2\SC(=N)NC2=O)cc(C(C)(C)C)c1O	–	–	–	–	inactive	inactive	inactive	inactive
CC(C)(C)NC(N)=O	inactive	inactive	inactive	inactive	–	–	–	–
O=C(N[C@@H](Cc1ccccc1)[C@@H](O)C(=O)N1C[C@@H](O)[C@@H](O)C1)c1cc2cc(Cl)ccc2[nH]1	inactive	inactive	inactive	inactive	–	–	–	–
N[C@@H](Cc1c[nH]c2ccc(O)cc12)C(=O)O	inactive	inactive	inactive	inactive	–	–	–	–
CCCCOC(=O)COc1ccc(Cl)cc1Cl	inactive	inactive	inactive	inactive	–	–	–	–
COC(=O)C1=C(C)NC(C)=C(C(=O)OCC(C)=O)C1c1ccccc1[N+](=O)[O-] (stereo not given)	inactive	inactive	inactive	inactive	–	–	–	–
COc1cc(NC(=O)CC(C)=O)c(OC)cc1Cl	inactive	inactive	inactive	inactive	–	–	–	–
Nc1ccc(C(=O)Oc2ccccc2)c(O)c1	inactive	inactive	inactive	inactive	–	–	–	–
C=C(C)C(=O)OCCOP(=O)(O)O	inactive	inactive	inactive	inactive	–	–	–	–
CC1(C)[C@H]2CC[C@]1(C)C(=O)C2	inactive	inactive	inactive	inactive	–	–	–	–
CCC=O	inactive	inactive	inactive	inactive	–	–	–	–
O=c1[nH]c(=O)n([C@H]2CCCO2)cc1F	inactive	inactive	inactive	inactive	–	–	–	–
O=Nc1ccc(O)cc1	inactive	inactive	inactive	inactive	–	–	–	–
Cc1ccc2ccccc2n1	inactive	inactive	inactive	inactive	–	–	–	–
COC(=O)c1c(Cl)c(Cl)c(C(=O)OC)c(Cl)c1Cl	inactive	inactive	inactive	inactive	–	–	–	–
CC(C)CCCC(C)CCCC(C)CCCCC(C)CCCC(C)CCCC(C)C (stereo not given)	inactive	inactive	inactive	inactive	–	–	–	–
